Bioassay records from PubChem.
TDP1 cell CPT – qHTS for Inhibitors of human tyrosyl-DNA phosphodiesterase 1 (TDP1): qHTS in cells in presence of CPT. Potency, µM (top dose mostly 46.2 µM), for the others: at the top dose activity change, negative = growth inhibition, actives largely listed as inhibitors. 420,000 tested, 12% active. chicken DT40 Tdp1-/-;hTDP1 cells + 20 nM CPT, ATP luminescence, 48 h; further: on the % scale 0 is the no-effect control and ±100 the full control effect; nearly all actives have a fitted effect of over 55% in size
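Cell growth measured by CellTiter-Glo luminescence after a minimum 48 h, 37 C compound exposure with 20 nM CPT in Tdp1-knockout DT40 cells stably expressing hTDP1, seeded 400/well; qHTS titration format.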
ATXN2 expr inh – Primary qHTS for Inhibitors of ATXN expression | 360,000 tested, 0.72% active | HEK-293 ATXN2-luciferase reporter, luminescence, 24 h | Potency, µM (top dose mostly 57 µM), without a hit: at the highest dose activity change, negative = inhibition, hits mostly inhibitors | AID 1745845, 2022; further: on the % scale 0 is the no-effect control and ±100 the full control effect; nearly all actives have a fitted effect of over 55% in size
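ATXN2-luciferase reporter cells (luciferase flanked by upstream and downstream ATXN2 gene portions) were treated 24 h at 37 °C with compounds at up to 57 uM. SteadyGlo luminescence gave expression; GF-AFC fluorescence gave viability.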
TGFb SMAD3 inh – qHTS for Inhibitors of TGF-b; Potency, µM (doses to about 46.1 µM), for inactives: top-dose activity, negative = inhibition, actives largely listed as inhibitors; 410,000 tested, 1.2% active; HepG2 CAGA-GFP TGF-b/SMAD3 reporter, GFP fluorescence, 18 h; TGF-beta stimulated, 500 pg/mL final; further: on the % scale 0 is the no-effect control and ±100 the full control effect; nearly all actives have a fitted effect of over 65% in size
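Cell-based qHTS in HEPG2 carrying a CAGA-GFP Smad reporter; compounds added before 500 pg/mL final TGF-beta, 18 h incubation at 37 degrees C, GFP fluorescence quantified per cell by imaging cytometry.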
S2 tox – Viability Counterscreen for Primary qHTS for Inhibitors of ATXN expression. S2 cells (HEK-293 line with an ATXN2-luciferase reporter) viability, CellTiter-Fluor protease fluorescence, 24 h. Potency, µM (doses to about 56.7 µM), hits mostly cytotoxic. 400,000 tested, 0.49% active; further: nearly all actives have a fitted effect of over 40% in size
HepG2 viability – qHTS for Inhibitors of TGF-b: Cytotox Counterscreen | HepG2 CAGA-GFP viability, ATP luminescence, 18 h | 410,000 tested, 0.76% active | Potency, µM (top dose mostly 46.1 µM), without a hit: at the top dose activity change, negative = cytotoxicity, most hits filed as cytotoxic
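HepG2 CAGA-GFP cells (1000/well, DMEM with 1% FBS) received compound, then TGF-beta at 500 pg/mL final, and were incubated 18 hours at 37 degrees C. Viability was read by CellTiter-Glo luminescence. Media-only wells were set as complete cell-killing and DMSO as no toxicity.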
DT40 TDP1 no CPT – qHTS for Inhibitors of human tyrosyl-DNA phosphodiesterase 1 (TDP1): qHTS in cells in absence of CPT. DT40 Tdp1-/- hTDP1 cells, no CPT, ATP luminescence, 48 h. Potency, µM (titrated, usually from 46.2 µM), without a hit: at the top dose activity change, negative = growth inhibition, most hits filed as inhibitors. 420,000 tested, 15% active. AID 686978, 2013; further: on the % scale 0 is the no-effect control and ±100 the full control effect; nearly all actives have a fitted effect of over 55% in size
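Seeded 400 DT40-hTDP1 cells/well (vehicle DMSO, no 20 nM CPT); pinned compounds; ≥48 hr at 37 °C; CellTiter-Glo luminescence as viability measure.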
An asterisk follows results filed as active; i = inactive; u = inconclusive; x = no result given; [ ] = remark or other dose. Shown are actives, neighbours in structure and some others; about 17% of the full set was active somewhere. The call rests on the fitted dose curve; in most records, active means well fitted curve in the direction sought with a large enough effect; inconclusive means small, poorly fitted or top-dose-only effect, or another doubt; inactive means no such curve, though single readings can be large; an effect the other way counts as inactive or inconclusive. Potency means the concentration at half of the fitted maximal effect.

SMILES	TDP1 cell CPT	ATXN2 expr inh	TGFb SMAD3 inh	S2 tox	HepG2 viability	DT40 TDP1 no CPT
O=C(CN(C(=O)c1csnn1)c1cccc(F)c1)NCc1ccc2c(c1)OCO2	-4.4%	-0.5%	3.1%	i	-25.5%	-21.0%
CCOc1ccc(CCNC(=O)CCc2c(C)nc3c4c(C)cc(C)nc4nn3c2C)cc1	4.7%	x	x	x	-9.2%	-14.8%
COc1cc(OC)c(OC)cc1/C=C1\CCC/C(=C\c2cc(OC)c(OC)cc2OC)C1=O	u	u	u	u	-13.8%	23.1µM*
CCCC(=O)Nc1cc(-c2nc3cccnc3s2)ccc1C	-9.2%	20.6%	-16.0%	i	-38.9%	-24.2%
O=C(Nc1ccc(Oc2ccccc2)nc1)C1CCN(Cc2ccccc2)CC1	u	-18.1%	-21.5%	i	-22.0%	-28.3%
CSc1ccc(Cn2c(C)c(C(=O)NCc3cccs3)sc2=O)cc1	u	-32.2%	3.5%	i	-15.2%	23.1µM*
Cc1ccc2[nH]c3c(c2c1)CN(C(C)C)CC3	u	-36.8%	0.0%	i	4.1%	u
COc1cc2ncnc(NCc3cccs3)c2cc1OC	u	29.5%	2.9%	i	1.3%	-25.5%
CCOC(=O)CN(C)C(=O)CCc1nnc(-c2ccc(-c3ccccc3)cc2)o1	u	-12.7%	-17.5%	i	0.0%	u
COc1ccccc1OCC(O)Cn1c(Br)nc2c1c(=O)[nH]c(=O)n2C (centres undefined)	u	-6.8%	-3.9%	i	-3.3%	14.6µM*
CCN(CC)C(=O)c1ccc(C(=O)c2ccccc2)cc1	-15.7%	15.8%	-2.4%	i	-12.0%	-20.7%
NC(=O)c1ccccc1NC(=O)Nc1cccc(Cl)c1Cl	5.8µM*	-1.3%	-10.6%	i	-7.5%	9.2µM*
CN(C)c1ccc2c(c1)Sc1cc(N(C)C)ccc1N2C(=O)c1ccccc1	u	-12.7%	-4.9%	i	-11.1%	20.6µM*
Cc1cc(C)nc(Nc2nc(C(N)Cc3ccccc3)cs2)n1 (centres undefined)	5.8µM*	9.0%	u	u	-15.6%	5.17µM*
CN1CCN(c2ccc(S(=O)(=O)N3CCCCC3)cc2NC(=O)c2ccc3ccccc3c2)CC1	u	-3.4%	35.5µM*	i	-53.9%	u
CCS(=O)(=O)Nc1cccc(C2=NN(S(=O)(=O)c3ccccc3)C(c3cccs3)C2)c1 (centres undefined)	-7.2%	-2.3%	5.1%	i	-6.5%	2.9%
Cc1ccccc1C(=O)NCc1ccc2c(c1)CCN2C(=O)c1ccc(F)cc1	-18.5%	x	17.6%	x	4.2%	-24.6%
CC(=O)c1c(C)[nH]c(C(=O)CN2C(=O)NC(CCc3ccccc3)C2=O)c1C (centres undefined)	u	17.6%	31.8%	i	-0.3%	-1.9%
Cc1ccc(C)c(S(=O)(=O)N2CCN(C(=O)CNC(=O)c3ccc4ccccc4c3)CC2)c1	u	-35.7%	-14.9%	i	-85.3%	16.4µM*
O=[N+]([O-])c1cc(CN2CCN(c3cccc(C(F)(F)F)c3)CC2)c2cccnc2c1O	0.92µM*	0.0%	-23.2%	u	-6.8%	1.46µM*
O=C(Cn1nc(-c2ccccc2)ccc1=O)Nc1ccc(N2CCN(C(=O)c3cccs3)CC2)cc1	u	-28.8%	-26.8%	i	12.5%	u
Cc1ccc(S(=O)(=O)CCC(=O)OC(C)C(=O)N2CCc3ccccc32)cc1 (centres undefined)	-4.9%	7.1%	u	i	-0.1%	-17.5%
CCOC(=O)N(C)c1c(CC)nc2c(OCc3ccccc3)cccn12	20.6µM*	-19.8%	0.1%	i	-11.5%	23.1µM*
CCc1c(C)sc(NC(=O)CN2CCN(C(=O)c3ccco3)CC2)c1C(=O)OC	18.4µM*	-30.6%	0.0%	i	-24.2%	u
COc1ccc(NS(=O)(=O)c2cc([N+](=O)[O-])ccc2N/N=C/c2c(C)[nH]c3ccccc23)cc1	u	-10.0%	-13.8%	u	1.7%	23.1µM*
SMILES	TDP1 cell CPT	ATXN2 expr inh	TGFb SMAD3 inh	S2 tox	HepG2 viability	DT40 TDP1 no CPT
Cc1ccc2c(c1)cc(CN(CCc1ccccc1)C(=O)N1CCOCC1)c1nnnn12	-20.8%	-26.4%	0.0%	u	-28.9%	u
Cc1sc2cc3c(c(C(=O)c4ccccc4)[n+]2c1C)-c1cccc2cccc-3c12	1.03µM*	10.6µM*	u	u	-1.5%	1.3µM*
O=S(=O)(c1ccc(Cl)cc1)c1nc(-c2cccs2)oc1SCc1ccc(F)cc1	20.6µM*	10.2%	6.5%	i	-0.5%	u
N#C/C(=C\c1ccc(OCCN2CCOCC2)cc1)C(=O)Nc1ccc(S(N)(=O)=O)cc1	-1.7%	-14.6%	-18.2%	i	-7.1%	5.7%
Cc1nn(C(=O)Cn2ccc([N+](=O)[O-])n2)c(C)c1Cl	35.5%	-8.3%	3.6%	i	0.0%	-5.4%
COc1ccccc1N1CCN(C(=O)C2CCN(S(=O)(=O)c3ccccc3F)CC2)CC1	u	x	4.8%	x	0.1%	23.1µM*
Cc1ccc2c(c1)cc(CN(Cc1ccc3c(c1)OCO3)C(=O)c1ccccc1)c1nnnn12	u	-4.8%	-1.8%	u	-1.6%	20.6µM*
O=C(/C=C/c1ccccc1)OCc1ccccc1	u	42.4%	x	i	x	-26.8%
COc1ccc(N2CCN(C(=O)c3cn(CC(C)C)c(=O)c4c3c3ccccc3n4C)CC2)cc1	u	-12.1%	u	u	-27.4%	23.1µM*
COc1cc(CNc2nnnn2C)ccc1OCc1c(F)cccc1Cl	7.1%	-5.0%[11.3 µM]	1.1%	u	0.5%	9.5%
O=C(/C=C\Nc1ccccc1Br)c1ccc2c(c1)OCO2	-26.3%	u	7.1%	x	-42.2%	u
CCOC(=O)c1c(Nc2ccc(C)c(C)c2)nnc(-c2ccccc2)c1-c1ccccc1	u	-36.0%	-15.2%	i	-7.8%	16.4µM*
Cc1ccc(S(=O)(=O)Nc2cccc(-c3cn4cccc(C)c4n3)c2)c(C)c1	u	u	-5.4%	u	-21.6%	u
O=C(CCC(=O)N1CCN(c2ccccc2F)CC1)N1CCN(c2ccc(F)cc2)CC1	u	-14.2%	0.0%	i	11.0%	16.4µM*
COc1ccc2cc(CCNS(=O)(=O)c3ccc(C)cc3)c(=O)[nH]c2c1	-22.4%	-6.9%	0.0%	i	-11.3%	9.2µM*
